Measurements: PubChem BioAssay (NCI)
Several values for one entry are separate records, joined by “and”; a condition that tells them apart may be missing. Equal entries are not always repeated. This is part of a sample that, as a whole, favours compounds with a hit. Of some 79,000 tested, about 15% had one in any assay. Where a structure was tested more than once in an assay, its records may differ in their call. Activity calls are given as the source filed them. No stated cut-off is given here; in the data, active means growth inhibition above about 70%; inactive means the rest.

How the values were obtained:
[1] = NCI Yeast Anticancer Drug Screen. Data for the rad52 strain (AID 147);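 further: 0% = growth of vehicle-treated control cultures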; conditions: S. cerevisiae rad52 mutant growth inhibition, stronger effect = higher value
Method in brief: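 Screen used a yeast mutant impaired in DNA repair. After compound exposure, growth was measured. Values reflect inhibition compared with vehicle-treated cells.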

[2] = NCI Yeast Anticancer Drug Screen. Data for the wt1 strain (AID 149);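 further: 0% = growth of vehicle-treated wt1 cultures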; conditions: S. cerevisiae wt1 strain (SPY 50644) growth inhibition, stronger effect = higher value
Method in brief: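 Vehicle-normalised growth inhibition; strain wt1; compound exposure.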

[3] = NCI Yeast Anticancer Drug Screen. Data for the rad50EPP+ strain (AID 151);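 further: 0% = growth of vehicle-treated control cultures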; conditions: S. cerevisiae rad50 mutant strain, stronger effect = higher value
Method in brief: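 Exposing the rad50EPP+ strain to each compound, growth was compared with vehicle-only cultures to give inhibition.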

[4] = NCI Yeast Anticancer Drug Screen. Data for the mgt1 strain (AID 153); conditions: S. cerevisiae mgt1 mutant growth inhibition, stronger effect = higher value
Method in brief: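 Genetically defined yeast (mgt1) treated with compound; inhibition of growth expressed against vehicle-treated controls.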

[5] = NCI Yeast Anticancer Drug Screen. Data for the rad50 strain (AID 155);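 further: 0% = growth of vehicle-only cultures of the same strain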; conditions: S. cerevisiae rad50 strain growth inhibition, stronger effect = higher value
Method in brief: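 A DNA repair-deficient yeast mutant serves as the test organism; compound-induced growth inhibition is calculated against vehicle-treated cells.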

[6] = NCI Yeast Anticancer Drug Screen. Data for the mec2-1 strain (AID 157); conditions: S. cerevisiae mec2-1 strain, stronger effect = higher value
Method in brief: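 Readout is yeast growth inhibition, normalised to vehicle-treated controls, in the mec2-1 strain exposed to compound.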

[7] = NCI Yeast Anticancer Drug Screen. Data for the rad14 strain (AID 159);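 further: 0% = growth of vehicle-treated control cultures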; conditions: S. cerevisiae rad14 strain growth inhibition, stronger effect = higher value
Method in brief: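 Vehicle-treated cultures served as the baseline for growth inhibition of a DNA repair-mutant yeast strain exposed to each compound.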

[8] = NCI Yeast Anticancer Drug Screen. Data for the sgs1 mgt1 strain (AID 161);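 further: 0% = growth of cultures given vehicle only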; conditions: S. cerevisiae sgs1 mgt1 strain, stronger effect = higher value
Method in brief: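 Percent growth inhibition was derived by comparing compound-exposed mutant yeast with vehicle-exposed cultures. The strain carries alterations in DNA damage repair.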

[9] = NCI Yeast Anticancer Drug Screen. Data for the cln2 rad14 strain (AID 165);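 further: 0% = growth equal to vehicle treated cultures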; conditions: S. cerevisiae cln2 rad14 strain, stronger effect = higher value
Method in brief: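 Relative to vehicle controls, growth inhibition of compound-treated cln2 rad14 yeast was recorded.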

[10] = NCI Yeast Anticancer Drug Screen. Data for the bub3 strain (AID 167); conditions: S. cerevisiae bub3 mutant strain, stronger effect = higher value
Method in brief: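 Inhibition values come from growth of compound-treated mutant yeast normalised to vehicle-treated controls.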

[11] = NCI Yeast Anticancer Drug Screen. Data for the wt2 strain (AID 169);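 further: 0% = growth of vehicle-treated yeast cultures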; conditions: S. cerevisiae wt2 strain growth inhibition, stronger effect = higher value
Method in brief: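 Values express reduction in yeast growth under compound treatment, referenced to vehicle-treated cells.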

[12] = NCI Yeast Anticancer Drug Screen. Data for the mlh1 strain (AID 171);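 further: 0% = growth of vehicle-treated control cultures of the same strain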; conditions: S. cerevisiae mlh1 strain growth inhibition, stronger effect = higher value
Method in brief: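 Steps: expose the defined-mutant yeast strain to compound; expose a parallel culture to vehicle; measure growth; express compound effect as inhibition relative to the vehicle culture.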

[13] = NCI Yeast Anticancer Drug Screen. Data for the sgs1 strain (AID 173);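 further: 0% = growth of vehicle-only control cultures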; conditions: S. cerevisiae sgs1 mutant, stronger effect = higher value
Method in brief: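 Treat defined-mutant yeast with compound; measure growth; calculate inhibition relative to vehicle-treated cells.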

[14] = NCI Yeast Anticancer Drug Screen. Data for the mlh1 rad18 strain (AID 175); conditions: S. cerevisiae mlh1 rad18 strain growth inhibition, stronger effect = higher value
Method in brief: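 Test agents were incubated with a yeast strain of defined genotype (DNA damage repair defect). Inhibition of growth was derived by comparison with vehicle-exposed cultures.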

[15] = NCI Yeast Anticancer Drug Screen. Data for the rad18 strain (AID 177); conditions: S. cerevisiae rad18 mutant growth inhibition, stronger effect = higher value
Method in brief: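 A genetically defined yeast mutant impaired in DNA damage repair was treated with test compounds, then its growth was measured against cultures receiving vehicle alone.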

[16] = at 5.0 µM (retest, dose inferred, filed as 0.5)
[17] = at 50.0 µM (retest, dose inferred, filed as 5.0)

Measured: growth inhibition

NNc1ccccc1Cl
inactive: [1]; at 1.2 µM 40% | [2]; at 1.2 µM 40% | [3]; at 1.2 µM 56% | [4]; at 1.2 µM 25% | [4]; at 3.7 µM 42% | [5]; at 1.2 µM 39% | [5]; [16] 21% | [6]; at 1.2 µM 19% | [6]; at 3.7 µM 68% | [6]; [16] -8% | [7]; at 1.2 µM 23% | [7]; at 3.7 µM 29% | [8]; [16] 11% | [9]; [16] 41% | [10]; at 1.2 µM 38% | [11]; at 1.2 µM 42% | [11]; at 3.7 µM 66% | [12]; at 1.2 µM 44% | [13]; at 1.2 µM 47% | [15]; at 1.2 µM 46%
active: [1]; at 3.7 µM 72% | [1]; at 11.0 µM 78% | [1]; at 33.0 µM 95% | [1]; at 100.0 µM 96% | [2]; at 3.7 µM 73% | [2]; at 11.0 µM 81% | [2]; at 33.0 µM 95% | [2]; at 100.0 µM 97% | [3]; at 3.7 µM 80% | [3]; at 11.0 µM 92% | [3]; at 33.0 µM 95% | [3]; at 100.0 µM 94% | [4]; at 11.0 µM 79% | [4]; at 33.0 µM 96% | [4]; at 100.0 µM 96% | [5]; at 3.7 µM 83% | [5]; at 11.0 µM 80% | [5]; at 33.0 µM 96% | [5]; [17] 97% | [5]; at 50.0 µM 89.2% | [5]; at 100.0 µM 97% | [6]; at 11.0 µM 84% | [6]; at 33.0 µM 97% | [6]; [17] 99% | [6]; at 50.0 µM 90.7% | [6]; at 100.0 µM 97% | [7]; at 11.0 µM 76% | [7]; at 33.0 µM 96% | [7]; at 100.0 µM 96% | [8]; [17] 96% | [8]; at 50.0 µM 92.3% | [9]; [17] 98% | [9]; at 50.0 µM 89.5% | [10]; at 3.7 µM 89% | [10]; [16] 86% | [10]; at 11.0 µM 93% | [10]; at 33.0 µM 97% | [10]; [17] 98% | [10]; at 50.0 µM 89.5% | [10]; at 100.0 µM 97% | [11]; at 11.0 µM 83% | [11]; at 33.0 µM 96% | [11]; at 100.0 µM 96% | [12]; at 3.7 µM 80% | [12]; at 11.0 µM 89% | [12]; at 33.0 µM 97% | [12]; at 100.0 µM 97% | [13]; at 3.7 µM 86% | [13]; at 11.0 µM 90% | [13]; at 33.0 µM 96% | [13]; at 100.0 µM 97% | [14]; [16] 82% | [14]; [17] 97% | [14]; at 50.0 µM 88.2% | [15]; at 3.7 µM 86% | [15]; at 11.0 µM 84% | [15]; at 33.0 µM 95% | [15]; at 100.0 µM 97%

O=C(Nc1cc(Cl)ccc1Cl)C(Cl)(Cl)Cl
active: [14]; [17] 70%
inactive: [1]; at 1.2 µM 1% | [1]; at 3.7 µM 6% | [1]; at 11.0 µM 12% | [1]; at 33.0 µM 22% | [1]; at 100.0 µM 30% | [2]; at 1.2 µM 0% | [2]; at 3.7 µM 2% | [2]; at 11.0 µM 4% | [2]; at 33.0 µM 6% | [2]; at 100.0 µM 6% | [3]; at 1.2 µM 2% | [3]; at 3.7 µM 8% | [3]; at 11.0 µM 14% | [3]; at 33.0 µM 22% | [3]; at 100.0 µM 25% | [4]; at 1.2 µM 1% | [4]; at 3.7 µM 3% | [4]; at 11.0 µM 6% | [4]; at 33.0 µM 5% | [4]; at 100.0 µM -22% | [5]; at 1.2 µM 2% | [5]; at 3.7 µM 6% | [5]; [16] 16% | [5]; at 11.0 µM 13% | [5]; at 33.0 µM 26% | [5]; [17] 41% | [5]; at 50.0 µM 53.9% | [5]; at 100.0 µM 26% | [6]; at 1.2 µM 1% | [6]; at 3.7 µM 6% | [6]; [16] -4% | [6]; at 11.0 µM 11% | [6]; at 33.0 µM 19% | [6]; [17] 58% | [6]; at 50.0 µM 61.3% | [6]; at 100.0 µM 25% | [7]; at 1.2 µM 3% | [7]; at 3.7 µM 6% | [7]; at 11.0 µM 13% | [7]; at 33.0 µM 21% | [7]; at 100.0 µM 30% | [8]; [16] 1% | [8]; [17] 32% | [8]; at 50.0 µM 24.1% | [9]; [16] 32% | [9]; [17] -6% | [9]; at 50.0 µM -52.4% | [10]; at 1.2 µM -1% | [10]; at 3.7 µM 3% | [10]; [16] -11% | [10]; at 11.0 µM 8% | [10]; at 33.0 µM 10% | [10]; [17] 31% | [10]; at 50.0 µM 28.1% | [10]; at 100.0 µM 12% | [11]; at 1.2 µM 1% | [11]; at 3.7 µM 2% | [11]; at 11.0 µM 5% | [11]; at 33.0 µM 3% | [11]; at 100.0 µM 6% | [12]; at 1.2 µM 1% | [12]; at 3.7 µM 4% | [12]; at 11.0 µM 5% | [12]; at 33.0 µM 12% | [12]; at 100.0 µM 20% | [13]; at 1.2 µM 1% | [13]; at 3.7 µM 3% | [13]; at 11.0 µM 7% | [13]; at 33.0 µM 10% | [13]; at 100.0 µM 19% | [14]; [16] -1% | [14]; at 50.0 µM 63.6% | [15]; at 1.2 µM 2% | [15]; at 3.7 µM 4% | [15]; at 11.0 µM 16% | [15]; at 33.0 µM 23% | [15]; at 100.0 µM 31%

C/C(=N\O)c1ccc2ccc3ccccc3c2c1
77.6% (active) and 30.2% (inactive): [9]; at 50.0 µM
inactive: [1]; at 1.2 µM -2% | [1]; at 3.7 µM 11% | [1]; at 11.0 µM 49% | [2]; at 1.2 µM -4% | [2]; at 3.7 µM -5% | [2]; at 11.0 µM -9% | [2]; at 33.0 µM 7% | [3]; at 1.2 µM 12% | [3]; at 3.7 µM 35% | [4]; at 1.2 µM 1% | [4]; at 3.7 µM 0% | [4]; at 11.0 µM 2% | [4]; at 33.0 µM 37% | [5]; at 1.2 µM 4% | [5]; at 3.7 µM 12% | [5]; [16] -142% and 7% | [5]; at 11.0 µM 68% | [6]; at 1.2 µM 0% | [6]; at 3.7 µM 1% | [6]; [16] -43% and -1% | [6]; at 11.0 µM 15% | [6]; at 33.0 µM 30% | [6]; [17] -2% and 31% | [8]; [16] -60% and 0% | [8]; [17] 53% and 65% | [9]; [16] -49% and -8% | [9]; [17] 12% and 31% | [10]; at 1.2 µM 4% | [10]; at 3.7 µM 3% | [10]; [16] -50% and 1% | [10]; at 11.0 µM 29% | [11]; at 1.2 µM -1% | [11]; at 3.7 µM -1% | [11]; at 11.0 µM 0% | [11]; at 33.0 µM 35% | [12]; at 1.2 µM 3% | [12]; at 3.7 µM -3% | [12]; at 11.0 µM 7% | [12]; at 33.0 µM 61%
93.7% (active) and 7.85% (inactive): [6]; at 50.0 µM
85% (active) and 65% (inactive): [5]; [17]
94.5% (active) and 56.8% (inactive): [10]; at 50.0 µM
active: [1]; at 33.0 µM 95% | [1]; at 100.0 µM 95% | [2]; at 100.0 µM 93% | [3]; at 11.0 µM 74% | [3]; at 33.0 µM 90% | [3]; at 100.0 µM 94% | [4]; at 100.0 µM 94% | [5]; at 33.0 µM 95% | [5]; at 50.0 µM 96.3% and 78.3% | [5]; at 100.0 µM 97% | [6]; at 100.0 µM 94% | [8]; at 50.0 µM 93.1% and 80.3% | [10]; at 33.0 µM 78% | [10]; [17] 72% | [10]; at 100.0 µM 94% | [11]; at 100.0 µM 92% | [12]; at 100.0 µM 90%
